Source: PubChem BioAssay (The Scripps Research Institute Molecular Screening Center)
Only some compounds are listed: those with a hit (about 0.84% of all), similar ones and a draw of the others.
NR2F2 inh = blocks human COUP-TFII nuclear receptor | P24468 | HEK293T NGFI-A luciferase reporter, luminescence | inhibition, % at 8.6 µM | 370,000 compounds, 0.7% hits | AID 686940;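 active means inhibition above a per-plate cutoff, mean inhibition of test wells between control levels plus 3 SD, cut at about 38% in these data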;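 further: cells cotransfected with COUP-TFII expression vector driving the NGFI-A reporter; 0% = median of COUP-TF2 test wells and 100% = reporter-only cells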
NCOA2 inhibitor = inhibits human steroid receptor coactivator 2; Q15596; HEK293 GAL4-SRC2 luciferase reporter, luminescence; inhibition, % at 9 µM; 370,000 compounds, 0.17% hits; AID 651957;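 active means inhibition above the mean inhibition of all tested compounds plus 3 SD, set per campaign, cut at about 52% in these data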;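 further: 0% = DMSO treated cells and 100% = cells given Gossypol at 36 µM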
NR5A2 inv ag = NR5A2 inverse agonism in reporter assay | O00482 | HEK293T StAR-luciferase reporter, LRH-1 transfected, 24 h | inhibition, % at 3.6 µM | 360,000 compounds, 0.13% hits;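 active means inhibition above the mean inhibition of all tested compounds plus 3 SD, cut at about 73% in these data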;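 further: 0% = DMSO wells and 100% = reporter-only cells lacking LRH-1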
NCOA1 inh = human NCOA1 inhibition | Q15788 | HEK293 GAL4-SRC1 luciferase reporter, luminescence | inhibition, % at 3.6 µM | 360,000 compounds, 0.12% hits;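 active means inhibition above the campaign mean plus 3 SD, with each screening campaign given its own cutoff, cut at about 60% in these data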;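 further: 0% = DMSO treated cells and 100% = gossypol at 36 µM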
SRC3 inh = inhibitors of human steroid receptor coactivator 3 (SRC3); 360,000 compounds, 0.17% hits; inhibition, % at 3.6 µM; HEK293 GAL4-SRC3 luciferase reporter, luminescence; AID 588352;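 active means inhibition above a per-campaign cutoff, the mean of all compounds plus 3 SD, cut at about 60% in these data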;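 further: 0% = DMSO-treated cells and 100% = gossypol-treated cells at 36 µM; higher means less SRC3-driven luciferase light from the GAL4 reporter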
Target sequence (Q9Y6Q9 whole entry, looked up, the tested form may be a part): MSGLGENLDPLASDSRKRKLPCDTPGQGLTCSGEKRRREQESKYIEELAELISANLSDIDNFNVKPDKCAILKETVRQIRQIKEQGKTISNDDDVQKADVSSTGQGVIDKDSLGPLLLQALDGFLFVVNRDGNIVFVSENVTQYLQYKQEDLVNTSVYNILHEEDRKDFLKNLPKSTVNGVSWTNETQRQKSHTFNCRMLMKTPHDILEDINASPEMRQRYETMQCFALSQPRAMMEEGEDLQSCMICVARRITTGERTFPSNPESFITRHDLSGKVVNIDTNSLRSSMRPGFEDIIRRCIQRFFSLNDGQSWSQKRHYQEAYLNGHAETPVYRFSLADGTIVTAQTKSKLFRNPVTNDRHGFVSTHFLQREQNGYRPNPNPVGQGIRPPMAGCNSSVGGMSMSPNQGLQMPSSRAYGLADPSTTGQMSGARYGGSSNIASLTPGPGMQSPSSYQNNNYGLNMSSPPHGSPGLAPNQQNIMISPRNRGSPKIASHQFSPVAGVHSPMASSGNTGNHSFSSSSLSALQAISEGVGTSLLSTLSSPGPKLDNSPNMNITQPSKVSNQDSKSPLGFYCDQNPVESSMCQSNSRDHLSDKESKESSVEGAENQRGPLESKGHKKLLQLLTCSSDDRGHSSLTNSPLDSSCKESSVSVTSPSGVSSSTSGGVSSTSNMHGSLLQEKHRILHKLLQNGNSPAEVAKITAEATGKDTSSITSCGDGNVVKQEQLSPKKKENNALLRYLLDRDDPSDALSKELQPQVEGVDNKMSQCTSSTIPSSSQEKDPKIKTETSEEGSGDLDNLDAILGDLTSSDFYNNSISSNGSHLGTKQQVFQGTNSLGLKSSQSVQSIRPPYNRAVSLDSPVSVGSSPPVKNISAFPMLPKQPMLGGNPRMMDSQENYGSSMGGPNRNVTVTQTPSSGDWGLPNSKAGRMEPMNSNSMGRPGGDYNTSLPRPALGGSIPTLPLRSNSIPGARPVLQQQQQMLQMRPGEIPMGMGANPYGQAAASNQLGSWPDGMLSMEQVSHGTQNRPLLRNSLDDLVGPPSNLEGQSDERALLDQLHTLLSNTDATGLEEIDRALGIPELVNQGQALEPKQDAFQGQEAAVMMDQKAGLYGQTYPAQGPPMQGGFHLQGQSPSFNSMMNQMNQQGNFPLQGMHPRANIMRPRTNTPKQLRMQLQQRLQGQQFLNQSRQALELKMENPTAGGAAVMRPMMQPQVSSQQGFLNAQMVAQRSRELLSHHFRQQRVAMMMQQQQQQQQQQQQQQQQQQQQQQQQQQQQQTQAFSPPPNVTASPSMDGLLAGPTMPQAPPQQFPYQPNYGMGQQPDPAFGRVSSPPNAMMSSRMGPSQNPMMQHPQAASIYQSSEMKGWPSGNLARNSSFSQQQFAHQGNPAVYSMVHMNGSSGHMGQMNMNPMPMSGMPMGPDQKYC
Gal4-VP16 ctr = inhibits VP16 reporter, flagging COUP-TFII antagonist hits; shares compounds with NR2F2 inh; inhibition, % at 8.5 µM; HEK293 Gal4-VP16 luciferase reporter, luminescence; 2,500 compounds, 25% hits; in the data active means inhibition above about 13%
NR2F2 inh conf = COUP-TFII (NR2F2) inhibition, confirmation assay; inhibition, % at 8.5 µM; HEK293 NGFI-A luciferase reporter, luminescence; shares compounds with NR2F2 inh; AID 687008; 2,500 compounds, 45% hits;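 active means mean inhibition over three repeats above a set limit taken from the earlier primary screen, cut at about 38% in these data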;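 further: 100% = cells given the luciferase reporter alone without the COUP-TF2 vector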
An asterisk follows results filed as active; · = not tested or not shown.

SMILES | NR2F2 inh | NCOA2 inhibitor | NR5A2 inv ag | NCOA1 inh | SRC3 inh | Gal4-VP16 ctr | NR2F2 inh conf
COc1ccc(OC)c(CN2C(=O)CN(S(C)(=O)=O)CC2(C)c2nnnn2C2CCCC2)c1 (centres undefined) | 2.5 | 1.5 | · | · | · | · | ·
O=S(=O)(c1ccccc1Br)N(Cc1cn(Cc2ccccc2)nn1)C1CC1 | -0.6 | 5.6 | · | · | · | · | ·
COc1cc(NC(=O)c2cccs2)c(C(=O)OCC(=O)c2cc(C)n(-c3ccccc3)c2C)cc1OC | 64.6* | 56.8* | 1.7 | 10.6 | 26.6 | 18.2* | 36.7
CCn1c(COc2ccc(C)cc2)nnc1SCc1cccc(C(F)(F)F)c1 | 2.5 | 8.3 | · | · | · | · | ·
Nc1ccc(Oc2ccccc2-c2ccccc2)cc1 | 78.2* | 83.3* | 48.5 | 43.9 | 58.0 | 76.8* | 73.3*
COc1ccc(/C=C/c2cc(-c3ccc(C)cc3)o[n+]2C)cc1 | 67.3* | 13.5 | 94.2* | 54.9 | 71.5* | 37.0* | 65.7*
COc1ccc(NC(=O)COc2ccc(N(C)S(=O)(=O)c3ccc(Cl)cc3)cc2)cc1OC | 59.1* | 13.9 | 41.0 | 11.4 | 28.5 | 1.8 | 58.5*
COc1ccc(/C=C/c2nc3ccccc3n2C)cc1 | 63.7* | 58.4* | -31.2 | 6.5 | 26.8 | 7.0 | 39.4*
CC(C)N(Cc1nccn1C)C(=O)c1cc(COc2ccc3ncccc3c2)on1 | 40.1* | -4.6 | 21.4 | 8.7 | 6.8 | -3.4 | 6.3
Cc1ccc(-c2cc3c(N=O)c4ccccc4c-3n[nH]2)cc1 | 83.9* | 61.3* | 42.4 | 69.4* | 72.9* | 36.7* | 86.5*
CC(C)(C)c1ccc(C(=O)Nc2ccc(NC(=O)C(=O)O)cc2)o1 | 41.7* | 58.7* | 11.0 | -4.6 | -22.1 | 1.9 | 1.6
Cc1cc(/C=C2\Sc3ccccc3N2C)cc(C)[n+]1CC1CCCO1 (centres undefined) | 49.2* | -1.4 | 61.6 | 42.5 | 47.6 | 11.7 | 62.0*
O=C(COC(=O)CCN1C(=O)/C(=C\C=C\c2ccccc2)SC1=S)Nc1cc(F)ccc1F | 42.1* | 42.7 | 7.8 | 15.5 | 23.3 | 52.8* | 63.9*
O=C(C1CCCN1S(=O)(=O)c1ccccc1[N+](=O)[O-])N1CCc2ccccc2C1 (centres undefined) | 18.5 | 1.0 | · | · | · | · | ·
Brc1ccc2ncnc(NCc3ccccc3)c2c1 | 57.9* | 55.1* | 41.1 | 67.2* | 64.5* | 18.0* | 48.9*
CCC(=O)N1CCN(c2ccc(NC(=O)c3cc4ccccc4o3)cc2Cl)CC1 | 44.1* | 24.8 | 9.9 | 21.7 | 24.6 | -16.0 | 35.9
COc1ccc(-n2cc(-c3ccc(C)cc3)[n+]3c2SCC3)cc1 | 66.5* | 18.7 | 65.1 | 46.8 | 47.4 | 10.0 | 64.1*
CCOC(=O)c1cccc(NS(=O)(=O)c2ccc(NC(C)=O)cc2)c1 | 39.1* | 44.4 | 16.2 | 38.5 | 33.5 | 7.4 | 22.2
Cc1ccc(S(=O)(=O)N2CCCC(C(=O)N3CCCc4ccccc43)C2)cc1 (centres undefined) | -4.7 | -2.8 | -11.4 | 2.3 | 4.5 | · | ·
CCOc1ccc(-c2cc(CCCC(=O)N3CCN(c4ccc(OC)cc4)CC3)no2)cc1 | 27.9 | 37.3 | 19.8 | -15.0 | 9.6 | · | ·
CC1CCN(c2ccc(-c3cccc(NC(=O)C(F)(F)F)c3)nn2)CC1 | 40.6* | 41.8 | 0.0 | 35.0 | 11.7 | -0.6 | 32.9
O=C(CSc1nnc(COc2ccccc2)n1-c1ccccc1)Nc1ccc2c(c1)OCO2 | -5.6 | 8.4 | · | · | · | · | ·
COc1cc(OC)cc(C(C)c2ccc(-c3ccccc3)cc2)c1 (centres undefined) | 4.1 | · | · | · | · | · | ·
COC(=O)[C@]12C[C@H](CC(=O)NCc3ccc(OC)c(OC)c3)C(=O)N(CCc3ccc(OC)c(OC)c3)C1=C[C@H](C(C)C)O[C@@H]2C1CC1 | 6.2 | 15.4 | · | · | · | · | ·
c1ccc(-c2nnc3sc(C4CCCCC4)nn23)cc1 | 12.4 | -9.7 | · | · | · | · | ·
Cc1sc2ncnc(N3CCC(C(=O)Nc4ccc(Cl)c(Cl)c4)CC3)c2c1C | 0.0 | -5.3 | -1.2 | 4.6 | -11.3 | · | ·
Cc1cccc2cc(-c3ccccc3)c(-c3ccccc3)c[n+]12 | 63.8* | 20.1 | 53.3 | 41.6 | 41.0 | 1.5 | 44.0*
O[C@H](COc1ccc(F)cc1)CN1CCC(C(O)(c2ccccc2)c2ccccc2)CC1 | -14.1 | 6.3 | · | · | · | · | ·
CC(C)CCn1cnc2c(sc3nc4c(cc32)CSC(C)(C)C4)c1=O | 55.2* | 37.8 | 23.9 | 3.5 | -8.0 | -56.7 | 23.8
